40 molecules from ChEMBL document CHEMBL3433997, “St. Jude Leishmania screening dataset” (2016) can be followed below.

One assay addresses Hexose transporter 1 (Plasmodium falciparum) (UniProt O97467). In words: ST_JUDE_LEISH: Cytotoxicity at 2uM final concentration against transgenic Leishmania Mexicana promastigotes LmPfHT that are glucose transport deficient and complemented with the Plasmodium falciparum hexose transporter. Activity is measured by DNA content using SYBR green in vitro. The assay is classed as functional.
As a reminder, the inhibition is the change of the read-out against control, counted positive when it falls. Consider `Nc1ccc(-c2csc(Nc3ccncc3)n2)cc1`, for which the inhibition is 1.93%.
The same measure, in the same setting: the result for `Cc1cc(N)c2cc(NC(=O)c3cc(C(F)(F)F)cc(C(F)(F)F)c3)ccc2n1` reads 1.04%; that for `O=C(NC(c1ccc(Cl)cc1)c1ccc2cccnc2c1O)c1ccccc1` (stereo not given), -0.02%; that for `COc1cc2cc(C(=O)Nc3ccccc3)c(N)nc2cc1OC`, 1.61%.
Still for that read-out and setting: the result for `CCc1ccc(NC(=O)c2ccc(CN3CCCN(Cc4ccc(C)s4)CC3)cc2)cc1` reads 5.06%.
As to `CC(C)c1ncc(-c2ccncc2)c(C2CCC(CNC(=O)c3cccnc3)CC2)n1` (stereo not given), the inhibition is 1.25%.
On to `COc1ccc(-c2nc3c4ccccc4c4ccc(I)cc4c3[nH]2)cc1`, for which the inhibition is 2.48%.
As to `O=C(NCCCCN1CCC(C(c2ccccc2)c2ccccc2)CC1)c1ccc(NC(=O)c2ccc(Cl)cc2)cc1`, the inhibition was -0.4%.
In the case of `N#Cc1cccc(COC(=O)C2=C(COc3ccccc3Cl)NC(=O)NC2c2c[nH]c3cnccc23)c1` (stereo not given), the inhibition turned out to be 6.63%.
Still for that read-out and setting: the result for `CC1CC1C(=O)NC1CCN(CC2(c3ccccc3)CCCCC2)CC1` (stereo not given) reads 1.18%; that for `Oc1cc2c(cc1CN1CCN(Cc3cccs3)CC1)CCC2`, -0.33%.
With `Cc1cc(OCCCN2CCCC2)ccc1NC(=O)COc1ccc(Cl)cc1C(=O)c1cc(C#N)cc(C(F)(F)F)c1`, the inhibition was 11.6%.
The same measure, in the same setting: the result for `CNC(=O)CSc1nnc(-c2ccc(C)cc2)c(-c2ccc(C)cc2)n1` reads 2.74%; that for `O=C(Cn1c(CCc2cccc(F)c2F)nc(=O)c2ccccc21)N(Cc1ccc(-c2ccc(C(F)(F)F)cc2)cc1)C1CCN(C2CCOCC2)CC1`, 2.37%; that for `CCCOc1ccc(C=C(CC(=O)O)c2nc3ccccc3s2)cc1OCC`, 2.53%.
With `O=C(Nc1ccc(S(=O)(=O)N2CCCCC2)cc1)c1cc(-c2cc(Cl)ccc2O)n[nH]1`, the inhibition came to 6.9%.
Consider `CCCCCCCN(Cc1ccc(OC(C)(C)C(=O)OCC)cc1)C(=O)Nc1ccccc1OCC`, for which the inhibition was -1.76%.
On the same count and under the same terms, the result for `COc1ccc(CN(C)CCCCc2ccc(NC(=O)COc3cccc4sc5ccccc5c(=O)c34)cc2)cc1OC` reads -3.06%.
The same measure, in the same setting: to `O=C(/C=C/c1ccccc1Cl)Nc1ccc(Br)c(OCCN2CCN(CCN3CCOCC3)CC2)c1` belongs 1.38%; to `Clc1cc2c(Nc3ccc(Oc4ccccc4)cc3)ccnc2cc1-c1ccc(CNCCN2CCOCC2)o1`, -0.57%; to `CCCCCCNC(=O)C1Cc2c([nH]c3ccc(Br)cc23)C2(CCN(CCc3ccccc3)CC2)N1` (stereo not given), 10.8%.
With `CCCOc1ccc(N2C(N)=NC(N)=NC2(C)C)cc1`, the inhibition is 1.16%.
Turning to `N#Cc1ccc(N/C(=N\c2ccccc2Br)N(C2CCCCC2)C2CCCCC2)c(O)c1`, the inhibition stood at 4.65%.
Still for that read-out and setting: the result for `CCCCCCNC(=O)C1Cc2c([nH]c3ccc(C)cc23)C2(CCN(Cc3ccccc3)CC2)N1` (stereo not given) reads 0.07%; that for `Cc1cccc(Nc2nc(N[C@@H]3CCCNC3)nc3cc[nH]c(=O)c23)c1`, 85.2%.
Same read-out and setting: to `Oc1ccc(CCNc2nc(NCCCOc3ccccc3-c3ccncc3)nc(N3CCNCC3)n2)cc1` belongs 5.15%.
Same read-out and setting: to `CC(C)c1ccc(NC(=O)c2ccc(C(=O)NC3CCN(Cc4ccccc4)CC3)cc2)cc1` belongs 2.91%.
For the molecule `CC1(C(=O)Nc2ccc([N+](=O)[O-])cc2O)CC2c3ccccc3C1c1ccccc12` (stereo not given), the inhibition amounted to 3.79%.
The same measure, in the same setting: the result for `COC(=O)c1ccc2nc(-c3cc(OC)c(O)c(C(=O)NC4CCN(Cc5ccccc5)CC4)c3)[nH]c2c1` reads 5.32%.
Still for that read-out and setting: the result for `CN1CCN(Cc2cc3cc(NC(=O)/C=C/c4cccc(Cl)c4)ccc3s2)CC1` reads 0.04%.
Still for that read-out and setting: the result for `CCN(CC)CCCOc1ccc(Nc2nccc(-c3c(-c4cccc(NC(=O)c5c(F)cccc5F)c4)nn4ccccc34)n2)cc1F` reads 56.7%; that for `CC(C)(C)c1ccc(NC(=O)c2cccc(CN3CCCN(Cc4ccc(F)cc4)CC3)c2)cc1`, 2.6%; that for `CN1CCC(NCc2ccc(S(=O)(=O)Nc3ccc(Oc4cccc(Cl)c4)cc3)cc2)CC1`, 1.05%.
`CNC(=O)c1ccccc1Nc1nc(Nc2ccc(N3CCOCC3)cc2)ncc1Cl`: the inhibition came out at 84.9%.
Regarding `CCc1c(CCNCCCCCCNCCc2ccc3c(c2C)OCO3)ccc2c1OCO2`, the inhibition worked out at 5.13%.
Turning to `COc1cccc(C(=O)C2CC2CN(C)CC(O)c2cc(C)c(OC)cc2C)c1` (stereo not given), the inhibition is -1.24%.
On the same count and under the same terms, the result for `OCc1c(Cl)cc(Cl)cc1CNCCCNc1nc2ccccc2[nH]1` reads 6.27%.
With `CC(C)N1CCC(N(Cc2ccc(-c3ccc(Cl)cc3)cc2)C(=O)Cn2c(CCc3cccc(F)c3F)cc(=O)c3ccccc32)CC1`, the inhibition was 2.15%.
`Clc1ccc(/N=C(/NCCCCCCCN/C(=N\c2ccc(Cl)cc2)Nc2ccc(Cl)cc2)Nc2ccc(Cl)cc2)cc1`: the inhibition was determined as 1.89%.
On to `Clc1ccc2c(NCc3ccccc3)ccnc2c1`, for which the inhibition turned out to be 3%.

The target of another assay is Glucose transporter (Leishmania mexicana) (UniProt O61059). The experiment in a line: ST_JUDE_LEISH: Cytotoxicity at 2uM final concentration against transgenic Leishmania Mexicana promastigotes LmGT2 that are glucose transport deficient and complemented with the L. Mexicana glucose transporter 2. Activity is measured by DNA content using SYBR green in vitro. The assay is classed as functional.
Take `Nc1ccc(-c2csc(Nc3ccncc3)n2)cc1`: the inhibition is 2.21%.
Turning to `Cc1cc(N)c2cc(NC(=O)c3cc(C(F)(F)F)cc(C(F)(F)F)c3)ccc2n1`, the inhibition stood at 0.8%.
For the molecule `O=C(NC(c1ccc(Cl)cc1)c1ccc2cccnc2c1O)c1ccccc1` (stereo not given), the inhibition is -2.91%.
In the case of `COc1cc2cc(C(=O)Nc3ccccc3)c(N)nc2cc1OC`, the inhibition came to 0.18%.
The same measure, in the same setting: the result for `CCc1ccc(NC(=O)c2ccc(CN3CCCN(Cc4ccc(C)s4)CC3)cc2)cc1` reads 2.95%; that for `CC(C)c1ncc(-c2ccncc2)c(C2CCC(CNC(=O)c3cccnc3)CC2)n1` (stereo not given), 1.81%.
The same measure, in the same setting: to `COc1ccc(-c2nc3c4ccccc4c4ccc(I)cc4c3[nH]2)cc1` belongs 2.32%.
With `O=C(NCCCCN1CCC(C(c2ccccc2)c2ccccc2)CC1)c1ccc(NC(=O)c2ccc(Cl)cc2)cc1`, the inhibition is -1.74%.
Still for that read-out and setting: to `N#Cc1cccc(COC(=O)C2=C(COc3ccccc3Cl)NC(=O)NC2c2c[nH]c3cnccc23)c1` (stereo not given) belongs 6.83%.
For `CC1CC1C(=O)NC1CCN(CC2(c3ccccc3)CCCCC2)CC1` (stereo not given), the inhibition was -0.67%.
Same read-out and setting: to `Oc1cc2c(cc1CN1CCN(Cc3cccs3)CC1)CCC2` belongs 2.76%.
As to `Cc1cc(OCCCN2CCCC2)ccc1NC(=O)COc1ccc(Cl)cc1C(=O)c1cc(C#N)cc(C(F)(F)F)c1`, the inhibition was 10.3%.
The same measure, in the same setting: to `CNC(=O)CSc1nnc(-c2ccc(C)cc2)c(-c2ccc(C)cc2)n1` belongs 1.88%; to `O=C(Cn1c(CCc2cccc(F)c2F)nc(=O)c2ccccc21)N(Cc1ccc(-c2ccc(C(F)(F)F)cc2)cc1)C1CCN(C2CCOCC2)CC1`, 1.17%; to `CCCOc1ccc(C=C(CC(=O)O)c2nc3ccccc3s2)cc1OCC`, -7.54%.
Take `O=C(Nc1ccc(S(=O)(=O)N2CCCCC2)cc1)c1cc(-c2cc(Cl)ccc2O)n[nH]1`: the inhibition was found to be 4.71%.
Consider `CCCCCCCN(Cc1ccc(OC(C)(C)C(=O)OCC)cc1)C(=O)Nc1ccccc1OCC`, for which the inhibition was -2.13%.
Still for that read-out and setting: the result for `COc1ccc(CN(C)CCCCc2ccc(NC(=O)COc3cccc4sc5ccccc5c(=O)c34)cc2)cc1OC` reads 0.59%; that for `O=C(/C=C/c1ccccc1Cl)Nc1ccc(Br)c(OCCN2CCN(CCN3CCOCC3)CC2)c1`, 0.88%.
Same read-out and setting: to `Clc1cc2c(Nc3ccc(Oc4ccccc4)cc3)ccnc2cc1-c1ccc(CNCCN2CCOCC2)o1` belongs -0.03%; to `CCCCCCNC(=O)C1Cc2c([nH]c3ccc(Br)cc23)C2(CCN(CCc3ccccc3)CC2)N1` (stereo not given), 9.91%.
Regarding `CCCOc1ccc(N2C(N)=NC(N)=NC2(C)C)cc1`, the inhibition worked out at 2.09%.
Consider `N#Cc1ccc(N/C(=N\c2ccccc2Br)N(C2CCCCC2)C2CCCCC2)c(O)c1`, for which the inhibition stood at 5.56%.
As for `CCCCCCNC(=O)C1Cc2c([nH]c3ccc(C)cc23)C2(CCN(Cc3ccccc3)CC2)N1` (stereo not given), the inhibition is 1.33%.
Turning to `Cc1cccc(Nc2nc(N[C@@H]3CCCNC3)nc3cc[nH]c(=O)c23)c1`, the inhibition came out at 83.4%.
Same read-out and setting: to `Oc1ccc(CCNc2nc(NCCCOc3ccccc3-c3ccncc3)nc(N3CCNCC3)n2)cc1` belongs 5.3%.
The same measure, in the same setting: the result for `CC(C)c1ccc(NC(=O)c2ccc(C(=O)NC3CCN(Cc4ccccc4)CC3)cc2)cc1` reads -1.3%.
On to `CC1(C(=O)Nc2ccc([N+](=O)[O-])cc2O)CC2c3ccccc3C1c1ccccc12` (stereo not given), for which the inhibition came out at 0.74%.
In the case of `COC(=O)c1ccc2nc(-c3cc(OC)c(O)c(C(=O)NC4CCN(Cc5ccccc5)CC4)c3)[nH]c2c1`, the inhibition turned out to be 7.01%.
Still for that read-out and setting: to `CN1CCN(Cc2cc3cc(NC(=O)/C=C/c4cccc(Cl)c4)ccc3s2)CC1` belongs -0.14%; to `CCN(CC)CCCOc1ccc(Nc2nccc(-c3c(-c4cccc(NC(=O)c5c(F)cccc5F)c4)nn4ccccc34)n2)cc1F`, 10.5%.
The same measure, in the same setting: to `CC(C)(C)c1ccc(NC(=O)c2cccc(CN3CCCN(Cc4ccc(F)cc4)CC3)c2)cc1` belongs 1.15%; to `CN1CCC(NCc2ccc(S(=O)(=O)Nc3ccc(Oc4cccc(Cl)c4)cc3)cc2)CC1`, 0.97%; to `CNC(=O)c1ccccc1Nc1nc(Nc2ccc(N3CCOCC3)cc2)ncc1Cl`, 74.6%.
On the same count and under the same terms, the result for `CCc1c(CCNCCCCCCNCCc2ccc3c(c2C)OCO3)ccc2c1OCO2` reads 10.6%; that for `COc1cccc(C(=O)C2CC2CN(C)CC(O)c2cc(C)c(OC)cc2C)c1` (stereo not given), 0.15%; that for `OCc1c(Cl)cc(Cl)cc1CNCCCNc1nc2ccccc2[nH]1`, 1.01%.
As for `CC(C)N1CCC(N(Cc2ccc(-c3ccc(Cl)cc3)cc2)C(=O)Cn2c(CCc3cccc(F)c3F)cc(=O)c3ccccc32)CC1`, the inhibition was 1.92%.
Still for that read-out and setting: the result for `Clc1ccc(/N=C(/NCCCCCCCN/C(=N\c2ccc(Cl)cc2)Nc2ccc(Cl)cc2)Nc2ccc(Cl)cc2)cc1` reads -1.85%; that for `Clc1ccc2c(NCc3ccccc3)ccnc2c1`, -0.97%.
